Calls of active or inactive are those of the source.
Key:
[1] = compound effects on lung adenocarcinoma cell viability – A549, calcein-AM fluorescence, 48 h, basal, profiling panel (AID 1162); conditions: higher = more signal
[2] = compound effects on differentiated 3T3-L1 adipocyte viability – cell-based, 3T3-L1 adipocytes, calcein-AM fluorescence, 48 h, basal, profiling panel (AID 1163); conditions: 3T3-L1 adipocytes viability, higher = more signal
[3] = compound effects on hepatocellular carcinoma cell viability – HepG2, calcein-AM fluorescence, 48 h, basal, profiling panel (AID 1164); conditions: higher = more signal
[4] = compound effects on multiple myeloma cell viability – MM1S, calcein-AM fluorescence, 48 h, basal, profiling panel (AID 1165); conditions: higher = more signal
[5] = calcein-AM signal in unstimulated myeloma cells – cell-based, calcein-AM fluorescence, 48 h, PK04 Diversity Set, profiling panel (AID 1166); conditions: RPMI8226 myeloma viability, higher = more signal;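 also: cells grown under basal conditions without added stimulus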
[6] = JC-1 mitochondrial signal, unstimulated HepG2 cells – cell-based, JC-1 fluorescence, 24 h, 100 nL compound, profiling panel (AID 1167); conditions: HepG2 mitochondrial potential, higher = more signal
[7] = JC-1 mitochondrial signal, unstimulated adipocytes – cell-based, JC-1 fluorescence, 3T3-L1 adipocytes, 24 h, 100 nL compound, profiling panel (AID 1168); conditions: JC-1 mitochondrial fluorescence, higher = more signal, called active from +8 up or from −8 down
[8] = JC-1 mitochondrial signal, unstimulated myeloma cells – cell-based, JC-1 fluorescence, RPMI8226, 24 h, 100 nL compound, profiling panel (AID 1169); conditions: JC-1 mitochondrial potential fluorescence, higher = more signal
[9] = JC-1 mitochondrial signal, unstimulated MM1S myeloma – cell-based, JC-1 fluorescence, 24 h, 100 nL compound, profiling panel (AID 1170); conditions: MM1S mitochondrial potential, higher = more signal
[10] = resazurin metabolic signal in A549 cells – cell-based, resazurin fluorescence, 24 h, PK04 Diversity Set, profiling panel (AID 1171); conditions: A549 viability, higher = more signal, called active from +8 up or from −8 down
Also: test concentration not given here.

| SMILES | z-score [1] | z-score [2] | z-score [3] | z-score [4] | z-score [5] | z-score [6] | z-score [7] | z-score [8] | z-score [9] | z-score [10] |
| --- | --- | --- | --- | --- | --- | --- | --- | --- | --- | --- |
| O=C1OCCC/C=C\[C@H]2OC34C=CCN(Cn5nnc6ccccc65)C(=O)[C@H]3N(CCCCCO)C(=O)[C@@H]4C12 (stereo not given in full) | -0.452 | 1.05 | -1.02 | -0.496 | 0.424 | 0.19 | 0.0884 (inactive) | -0.212 | 0.37 | 0.0684 (inactive) |
| O=C/C=C/c1ccc(Cl)cc1 | 1.04 | -0.0776 | 0.265 | -3.17 | 0.45 | 1.32 | -0.34 (inactive) | -0.762 | -1.25 | -0.835 (inactive) |
| COC(=O)[C@@]1(Cc2ccccc2)[C@H]2c3cc(C(=O)N(C)C)n(Cc4c(-c5ccccc5)noc4C)c3C[C@H]2CN1C(=O)c1ccccc1 | -0.914 | -1 | -1.41 | -1.05 | -1.09 | 2.14 | -1.05 (inactive) | 0.168 | -0.822 | -0.702 (inactive) |
| CCOC(=O)C1=CCC(c2ccc(C#N)cc2)N(S(=O)(=O)c2ccc(C)cc2)C1 (stereo not given) | -1.14 | -0.68 | 0.109 | -0.548 | -0.741 | -0.259 | 0.345 (inactive) | -0.516 | -1.71 | -0.343 (inactive) |
| CC(=O)NCCCC[C@@H]1NC(=O)[C@H]2C[C@@H](C(=O)NCCCCCC[N+](C)(C)C)[C@@H](c3cccc(OCCO)c3)N2C1=O | -0.144 | 1.14 | -0.827 | 0.385 | -0.418 | -1.44 | 0.326 (inactive) | -0.135 | -0.872 | 0.925 (inactive) |
| CCOC(=O)C[C@H]1[C@H](OC(=O)c2ccccc2-c2ccccc2)[C@@H](NC(=O)c2ccc3ccccc3c2)c2cc(OCCCO)ccc2N1C(=O)c1ccc2ccccc2n1 | 0.135 | 0.487 | -0.0645 | -0.957 | -0.442 | 0.732 | 2.16 (inactive) | -0.337 | -0.615 | 0.735 (inactive) |
| CC(C)C(=C=CC[C@H](O)c1ccccc1OCCO)C[C@H](O)c1ccccn1 | 0.82 | -0.27 | 1.33 | 0.198 | 0.0964 | 0.714 | 0.085 (inactive) | -0.332 | -1.3 | -0.607 (inactive) |
| COCCOC(=O)N1C(=O)[C@@]2(c3cc(C#CCC(C(=O)OC)C(=O)OC)ccc31)[C@H](c1ccccc1OCCO)N1[C@H](c3ccccc3)[C@H](c3ccccc3)OC(=O)[C@H]1[C@@H]2C(N)=O | 0.597 | 0.0915 | -1.58 | -3.4 | -4.17 | -0.603 | 1.69 (inactive) | -0.986 | -1.84 | -0.212 (inactive) |
| Cc1cc(C)cc(N2C(=O)CS(=O)(=O)C2c2cccc([N+](=O)[O-])c2)c1 (stereo not given) | 1.26 | 0.869 | 1.41 | 0.871 | 1.47 | 0.994 | 0.76 (inactive) | -0.327 | -0.744 | -0.913 (inactive) |
| [N-]=[N+]=NCc1ccccc1C[C@]1(C(=O)NCC(O)CO)N=C(c2ccc(OCCCO)cc2)O[C@H]1c1ccccc1N=[N+]=[N-] (stereo not given in full) | -0.13 | 1.27 | -0.35 | -1.09 | -1.11 | 0.0849 | 1.19 (inactive) | -0.893 | -0.384 | 0.0953 (inactive) |
| O=C1OCCC=C[C@H]2OC34C=CCN(c5ccc6ccccc6c5)C(=O)[C@H]3N(CCCCCO)C(=O)[C@@H]4C12 (stereo not given in full) | 0.32 | -0.691 | 1.84 | 1.35 | 0.0492 | 1.53 | -0.279 (inactive) | -0.0802 | -0.0576 | 0.384 (inactive) |
| Cc1ccccc1C(O)C1C=CC2C(=O)N(C)C(=O)C2N1N1CCCCC1 (stereo not given) | -0.578 | -1.18 | -0.979 | -0.587 | -0.436 | -1.64 | -1.01 (inactive) | 0.207 | 0.201 | -0.464 (inactive) |
| COc1ccc(CCNC(=O)[C@@]2(c3ccc([N+](=O)[O-])cc3)CC(=O)N(CC34CC5CC(CC(C5)C3)C4)[C@@H]2c2ccc(CO)cc2)cc1 | -2.36 | 0.369 | -1.88 | -2.98 | -4.23 | 1.23 | -0.626 (inactive) | -0.857 | -0.452 | -2.29 (inactive) |
| CC(C)N1C(=O)[C@@]2(c3ccc([N+](=O)[O-])cc3)CC(=O)N(CC34CC5CC(CC(C5)C3)C4)[C@@H]2c2ccc(CO)cc21 | 0.192 | -1.22 | 1.36 | 0.496 | 0.13 | 0.396 | 0.888 (inactive) | -0.361 | -0.512 | -0.695 (inactive) |
| COC(=O)[C@@]1(Cc2ccccc2)[C@H]2c3cc(C(=O)N(C)C)n(Cc4cc(C)n(C)n4)c3C[C@H]2CN1C(=O)c1ccccc1 | -0.997 | 0.461 | 0.0271 | -0.47 | -0.965 | 1.17 | -1.24 (inactive) | -0.0807 | 0.0916 | -0.236 (inactive) |
| O=C1C2C=CC(C(O)c3ccc(B(O)O)cc3)N(Nc3ccccc3)C2C(=O)N1c1ccccc1 (stereo not given) | -1.52 | -0.305 | -1.38 | -1.74 | -2.12 | -2.75 | -0.654 (inactive) | -0.162 | -0.613 | -0.742 (inactive) |
| CC(c1ccccc1)C(O)C1C=CC2C(=O)NC(=O)C2N1Nc1ccccn1 (stereo not given) | 0.405 | -0.309 | 0.925 | -0.275 | 0.291 | 0.0592 | -0.739 (inactive) | 0.568 | -0.533 | -0.81 (inactive) |
| CCCCC=C[C@@H](NC(=O)c1cccs1)c1ccccc1 | -2.03 | -0.906 | -1.92 | -1.66 | -4.69 | -0.503 | 0.482 (inactive) | -0.817 | -1.73 | -1.49 (inactive) |
| COCC(=C=CC[C@@H](O)c1ccc(CO)o1)CCO | 2.82 | 1.72 | 0.783 | 0.178 | 1.94 | 0.281 | -0.24 (inactive) | 0.824 | -1.08 | 0.559 (inactive) |
| CCCCCN1CC=CC23O[C@@H]4C=CCOC(=O)[C@@H]4[C@H]2C(=O)N(CCCO)[C@@H]3C1=O (stereo not given in full) | -0.279 | 2.21 | -0.721 | 0.364 | -0.0478 | -1.29 | -0.883 (inactive) | -0.022 | 0.208 | -0.15 (inactive) |
| COC(=O)c1ccc(OC)c(/C=C\CC(OC(C)=O)c2ccccc2)c1 (stereo not given) | -1.01 | 0.386 | -0.753 | -1.4 | -2.39 | -0.995 | -1.15 (inactive) | -0.578 | 0.0862 | 0.519 (inactive) |
| C=CCOC(=O)[C@@H]1[C@H]2C(=O)O[C@H](c3ccccc3)[C@H](c3ccccc3)N2[C@H](c2ccc(OCCOC(=O)[C@@H]3C[C@@H]4C(=O)N[C@@H](Cc5ccccc5)C(=O)N4[C@@H]3c3cccc(OCCO)c3)cc2)[C@@]12C(=O)Nc1ccc(I)cc12 | -1.15 | 0.185 | -0.0074 | 0.359 | -1.1 | -1.57 | 0.235 (inactive) | -0.505 | -1.14 | 0.789 (inactive) |
| C=CCOC(=O)[C@@H]1[C@H]2C(=O)O[C@H](c3ccccc3)[C@H](c3ccccc3)N2[C@H](c2ccc(OCCOC(=O)[C@@H]3C[C@@H]4C(=O)NCC(=O)N4[C@@H]3c3cccc(OCCO)c3)cc2)[C@@]12C(=O)Nc1ccc(I)cc12 | 0.0646 | 0.904 | 0.646 | -0.0922 | 0.129 | -0.941 | 1.47 (inactive) | -0.446 | -1.08 | 0.0716 (inactive) |
| CC(C)(C)N1CC=CC23O[C@@H]4/C=C\CCCOC(=O)C4[C@H]2C(=O)N(CCO)[C@@H]3C1=O (stereo not given in full) | -0.612 | 1.15 | -0.664 | 0.889 | -0.689 | -0.388 | -0.79 (inactive) | -0.0669 | 1.11 | -0.876 (inactive) |
| C=CCC(OC(C)=O)[C@@H]1[C@@H](N(Cc2cccc3ccccc23)C(=O)c2cccc3ccccc23)c2cc(OCCCO)ccc2N1C(=O)c1ccc2ccccc2n1 (stereo not given in full) | -0.7 | 0.161 | -0.571 | -0.399 | -0.128 | 0.978 | -1.2 (inactive) | -0.133 | 0.248 | 0.0076 (inactive) |
| COCC(=C=CC[C@H](O)c1ccc(OCCO)cc1)C[C@H](O)c1cc(Cl)cc(Cl)c1O | -1.05 | 0.0622 | -0.616 | -2.31 | -0.638 | -0.0342 | 0.138 (inactive) | 0.04 | -1.42 | 0.799 (inactive) |
| CC(C)CNC(=O)[C@@]1(c2ccc([N+](=O)[O-])cc2)CC(=O)N(CC23CC4CC(CC(C4)C2)C3)[C@@H]1c1ccc(CO)cc1 | -0.642 | 1.57 | -0.715 | -2.68 | -3.66 | 0.0331 | 0.226 (inactive) | -1 | 0.857 | -2.47 (inactive) |
| CCOc1cc(C(O)C2C=CC3C(=O)N(c4ccccc4)C(=O)C3N2Nc2ccc([N+](=O)[O-])cc2)ccc1O (stereo not given) | -0.499 | -0.742 | -0.527 | 0.162 | -0.223 | -2.36 | -2.03 (inactive) | -0.459 | -0.908 | -0.373 (inactive) |
| O=C1OCCC=C[C@H]2OC34C=CCN(Cc5ccccc5)C(=O)[C@H]3N(CCCO)C(=O)[C@@H]4C12 (stereo not given in full) | 0.577 | 1.66 | -1.04 | 0.0832 | -0.0189 | 0.161 | -0.282 (inactive) | 0.798 | -0.559 | 0.233 (inactive) |
